Screens as filed in PubChem BioAssay.
Shown are actives, neighbours in structure and some others; about 3.4% of the full set was active somewhere.
Sm TGR block: S. mansoni TGR enzyme inhibition | Q962Y6 | purified TGR, DTNB reduction, TNB absorbance 405 nm | Potency, µM (titrated, usually from 114 µM), for the others: top-dose activity change, negative = inhibition, hits mostly inhibitors | actives 3% (n = 360,000); further: nearly all actives have a fitted effect of over 60% in size
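TGR 20 nM + NADPH 100 uM (dispensed conc.), cpd preinc 15 min RT; start with NADPH (500 uM addition) then DTNB (15 mM addition). Kinetic TNB absorbance, 405 nm filter. Four-parameter Hill fit across titration.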
Giardia FBPA inh: Giardia lamblia aldolase inhibition; purified Giardia FBPA; actives 0.71% (n = 290,000); AID 2451; Potency, µM (doses to about 59.6 µM), without a hit: at the highest dose activity, negative = inhibition, usual class: inhibitors; further: nearly all actives have a fitted effect of over 55% in size
Target sequence (A8B2U2 whole entry, looked up): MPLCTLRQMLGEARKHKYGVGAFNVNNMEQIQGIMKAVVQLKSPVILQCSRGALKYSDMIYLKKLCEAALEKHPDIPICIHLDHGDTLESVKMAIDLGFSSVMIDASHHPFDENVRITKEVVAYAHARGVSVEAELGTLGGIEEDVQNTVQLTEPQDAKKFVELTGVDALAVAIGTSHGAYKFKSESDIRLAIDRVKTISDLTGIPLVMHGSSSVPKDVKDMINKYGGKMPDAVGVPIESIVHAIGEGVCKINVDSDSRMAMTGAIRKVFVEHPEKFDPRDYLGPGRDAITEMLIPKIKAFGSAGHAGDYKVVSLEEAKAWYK
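Giardia FBPA (40 nM reagent) was preincubated 10 min at RT with compound (up to 57.5 uM final), then substrate plus GAPDH/TPI/NAD/arsenate coupling system with diaphorase/resazurin was added; resorufin fluorescence (525/598 nm) was read after 20 min.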
RE007 growth inh: less growth of the S. pombe RE007 Vpr strain | S. pombe RE007 Vpr strain, BacTiter-Glo ATP luminescence, 24 h | Potency, µM (series often up to 92.2 µM), without a hit: at the top dose activity change, negative = less growth, hits mostly inhibitors | actives 0.21% (n = 360,000) | AID 651644; active means well fitted falling curve with a large enough effect; inconclusive means small, poorly fitted or top-dose-only effect; inactive means no such curve, though single readings can be large or run the other way; further: nearly all actives have a fitted effect of over 50% in size
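Fission yeast strain RE007, carrying one chromosomally integrated HIV-1 vpr copy, was seeded at OD 0.01 in PMG+AL medium with 23 nL pinned compound. After 24 h at 30 °C and 99% humidity, viability was read by BacTiter-Glo luminescence.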
AmpC detergent: AmpC beta-lactamase inhibition with detergent present; Potency, µM (top dose mostly 114 µM), inactives show at the highest dose activity change, negative = inhibition, actives largely listed as inhibitors; AmpC hydrolysis of nitrocefin, absorbance 480 nm, 0.01% Triton; AID 485294; P00811; actives 0.041% (n = 370,000);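 further: 0% = no-compound wells and -100% = no-enzyme wells; nearly all actives have a fitted effect of over 25% in size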
Target sequence (P00811 whole entry, looked up): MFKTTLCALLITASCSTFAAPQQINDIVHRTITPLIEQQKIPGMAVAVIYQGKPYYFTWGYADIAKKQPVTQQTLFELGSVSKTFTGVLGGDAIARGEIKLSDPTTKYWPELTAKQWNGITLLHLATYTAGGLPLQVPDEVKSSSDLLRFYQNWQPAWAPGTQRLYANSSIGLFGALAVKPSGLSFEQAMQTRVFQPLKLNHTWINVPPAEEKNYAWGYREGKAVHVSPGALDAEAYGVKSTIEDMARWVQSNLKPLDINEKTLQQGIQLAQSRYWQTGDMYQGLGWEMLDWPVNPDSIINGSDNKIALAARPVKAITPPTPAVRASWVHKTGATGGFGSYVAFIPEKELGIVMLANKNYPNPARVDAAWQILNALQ
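20 mM phosphate pH 7.0 + 0.01% (detergent screen) or 0.0001% Triton X-100; 5.3 nM AmpC reagent; cpd preinc 15 min RT; nitrocefin (800 uM stock) to start; A480 q20 s × 4 min; Activity was normalised to no-enzyme and no-compound control wells.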
AmpC no deterg: blocks E. coli AmpC beta-lactamase in detergent-free assay | P00811 | AmpC nitrocefin hydrolysis, absorbance 480 nm, 0.0001% Triton | Potency, µM (titrated, usually from 57.1 µM), inactives show at the top dose activity change, negative = inhibition, usual class: inhibitors | actives 0.52% (n = 330,000) | AID 485341;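 further: plate controls were no compound for no effect and no enzyme for full effect; nearly all actives have a fitted effect of over 20% in size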
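20 mM phosphate pH 7.0 + 0.01% (detergent screen) or 0.0001% Triton X-100; 5.3 nM AmpC reagent; cpd preinc 15 min RT; nitrocefin (800 uM stock) to start; A480 q20 s × 4 min; Activity was normalised to no-enzyme and no-compound control wells.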
Numbers without * were called inactive; ? = inconclusive; / = no result shown; [ ] = dose if it differs, or a comment. Unless noted, the call rests on the fitted dose curve; in most records, active means well fitted curve in the direction sought with a large enough effect; inconclusive means small, poorly fitted or top-dose-only effect, or another doubt; inactive means no such curve, though single readings can be large; an effect the other way counts as inactive or inconclusive. Unless noted, on the % scale 0 is the no-effect control and ±100 the full control effect; potency means the concentration at half of the fitted maximal effect.

SMILES	Sm TGR block	Giardia FBPA inh	RE007 growth inh	AmpC detergent	AmpC no deterg
O=c1cc(C(F)(F)F)[nH]c(=S)n1-c1ccccc1	22.4µM*	-18.6%	2.7%	5.5%	-8.8%
O=C(NCC1CCCO1)c1cc(-c2ccncc2)nc2ccccc12 (stereo not given)	-1.0%	/	-2.3%	?	-5.3%
CCOc1ccccc1/C=C/C(=O)NCC(=O)N1CCC(N(C)C2CCCCC2C)CC1 (stereo not given)	6.31µM*	/	-15.5%	-2.0%	15.3%
Cc1cc(NC(=O)CSc2c(C)[nH]c3ccccc23)no1	3.8%	4.0%	5.0%	?	-22.8%
CC1(C)Cc2c(C#N)c(NCCN3CCOCC3)nc(-c3ccco3)c2CO1	35.5µM*	-6.4%	-6.6%	?	129.0%
Cc1cc(NC(=O)COC(=O)C2=COCCO2)c([N+](=O)[O-])cc1C	1.9%	-1.0%	-1.3%	-9.3%	-8.8%
O=C(CSc1c[nH]c2ccccc12)N1CCCc2ccccc21	8.6%	-11.8%	-12.9%	?	17.8µM*
CC(=O)c1ccc(NC(=O)c2ccc([N+](=O)[O-])o2)cc1	28.2µM*	-10.8%	-26.5%	-8.0%	-9.6%
Cc1nonc1C(=O)N/N=C/c1cccc(O)c1	11.2µM*	0.4%	-22.8%	?	-10.5%
Cc1ccccc1S(=O)(=O)NC1OC(=O)C(Cl)=C1Cl (stereo not given)	3.16µM*	-0.2%	-29.0%	-0.4%	-33.5%
NC(=O)C1(N2CCCCC2)CCN(C(=S)NC2CCCC2)CC1	2.6%	-4.7%	-14.9%	?	-22.4%
O=C(CSc1ncnc2c1oc1ccccc12)NCc1ccco1	28.2µM*	5.6%	-9.2%	-1.9%	11.0%
Cc1ncoc1C(=O)Nc1nccs1	67.3%	-6.9%	-1.9%	4.7%	-17.3%
O=c1c2ccccc2nc(/C=C/c2ccc([N+](=O)[O-])o2)n1CCCO	17.8µM*	-11.0%	?	-18.4%	-17.4%
COc1ccc(C)cc1N(CC(=O)NCCSCc1ccco1)S(=O)(=O)c1ccc(C)cc1	31.6µM*	1.4%	-4.1%	3.0%	3.2%
O=C(Oc1ccc(=O)n(-c2ccccc2)n1)c1cccc(Cl)c1	15.8µM*	2.6%	-18.7%	?	-13.6%
Fc1ccc2cnc(-c3ccccc3)c(-c3cccc(C(F)(F)F)c3)c2c1	6.4%	/	4.2%	0.7%	0.5%
O=C(NNCC(O)COc1ccccc1)c1ccccc1 (stereo not given)	-4.7%	-2.8%	14.5%	-14.5%	26.6%[2.29 µM]
Cc1cc(C)c2oc(-c3ccc(C)c(NC(=O)/C=C/c4ccco4)c3)nc2c1	12.6µM*	/	/	-3.3%	/
Cc1cc(=O)n2[nH]c(C(=O)O)nc2n1	-20.6%	-13.9%	6.1%	2.8%	-11.0%
COc1ccc(NC(=O)c2cc(-c3ccco3)nc3ccccc23)cc1S(=O)(=O)N1CCOCC1	7.94µM*	?	-13.2%	0.2%	56.8%
O=C(O)c1ccc(-n2[nH]c3c(c2=O)CCCC3)cc1	35.5µM*	-8.0%	-7.0%	-4.3%	-10.3%
CCCc1cc(C(=O)Nc2ccccc2SC)no1	9.1%	-0.1%	-19.8%	6.0%	39.8µM*
COc1cc2c(cc1OC)C(c1cccs1)N(C(=O)c1cccnc1)CC2 (stereo not given)	-0.8%	-0.3%	-0.7%	2.1%	17.6%
CC1=CC(C)(C)Nc2ccc(Cc3ccc4c(c3)C(C)=CC(C)(C)N4)cc21	3.98µM*	?	-5.0%	12.6%	-28.6%
SMILES	Sm TGR block	Giardia FBPA inh	RE007 growth inh	AmpC detergent	AmpC no deterg
CC(C)n1cc(CN2CCCC(C(=O)Nc3ccccc3Oc3cccnc3)C2)cn1 (stereo not given)	2.0%	-2.3%	1.3%	?	-8.5%
O=C(CCCCn1cnc2c(=S)nc[nH]c21)Nc1ccc(C(=O)O)cc1	/	/	-10.5%	/	/
O=C1CC(N2CCN(C(c3ccccc3)c3ccccc3)CC2)C(=O)N1Cc1ccc(N2CCCC2=O)cc1 (stereo not given)	-9.3%	/	-21.7%[3.69 µM]	-5.4%	200.0%
O=C(CSc1nnc(-c2ccccc2)c(-c2ccccc2)n1)NCc1ccco1	39.8µM*	3.3%	3.3%	-5.1%	-27.7%
CCCN1CCN(C(=O)c2noc3c2COc2ccc(C)cc2-3)CC1	5.01µM*	-9.3%	4.2%	-15.4%	103.4%
N#CC1=C2SCN(Cc3ccccc3)CN2C(=O)CC1c1ccccc1F (stereo not given)	-29.8%	?	-12.0%	?	-24.2%
Cc1ccc(N2C(=S)SC3CS(=O)(=O)CC32)cc1 (stereo not given)	-0.3%	8.2%	-2.3%	5.3%	-18.1%
Oc1ccc2ccccc2c1N=Nc1ccccn1	-7.1%	-1.4%	35.5µM*	-4.9%	28.0%
Cc1ccc(S(=O)(=O)Nc2cc(C)c(O)c(S(=O)(=O)c3ccc(C)cc3)c2)cc1	44.7µM*	3.5%	-14.5%	2.4%	-58.5%
CN(c1ccccc1N(C)S(=O)(=O)c1ccccc1)S(=O)(=O)c1ccccc1	/	/	15.8%	/	/
COc1ccc(-c2nnc(NC(=O)c3ccc(F)cc3)o2)cc1	-5.0%	?	-18.9%	?	22.4µM*
CCOc1ccc(NCc2cccn2-c2nnc(N3CCC(C(=O)NC(C)c4ccccc4)CC3)s2)cc1 (stereo not given)	-10.6%	/	/	15.6%	/
NC(=O)C1CCN(C(=O)CC2(CC(=O)O)CCCC2)CC1	-8.8%	2.3%	2.3%	?	-34.6%
CCN1C(=O)CC(c2ccco2)Sc2ccccc21 (stereo not given)	25.1µM*	5.3%	25.1%	-0.1%	-3.7%
COc1ccc(C2C=C(c3ccc(Cl)c(Cl)c3)Nc3ncnn32)cc1 (stereo not given)	19.0%	/	/	-5.7%	/
CSc1nc(N(C)CCO)c2sc3nc(-c4ccco4)c4c(c3c2n1)CCC4	1.41µM*	-3.0%	-3.5%	-8.9%	69.4%
NS(=O)(=O)c1ccc(CCNC(=O)c2cnc(Cl)c(Cl)c2)cc1	-3.2%	7.4%	-2.5%	-4.4%	-28.9%
COC(=O)CN1C(=O)[C@H]2[C@@H](c3ccc(C)o3)N3C(=O)CN(CC4CC4)C(=O)[C@@]3(Cc3ccccc3)[C@H]2C1=O	-15.5%	9.8%	8.6%	-10.2%	-11.6%
CCN(CC)c1ccc(/C=C2/SC(=O)N(C(C)C)C2=O)o1	11.2µM*	?	?	-14.3%	-23.8%
